From PubChem BioAssay AID1159580 (chemical genetic matrix, 2015)
In all, about 5,500 compounds went through this assay and about 2,000 (36%) were called active. Roughly 18% stayed inconclusive and do not appear here. No stated cut-off is given here; in the data, active means normalized growth mostly below about 0.91 (no sharp cut-off); inconclusive means no clear call, values can overlap the other calls; inactive means mostly above about 0.92. Some of the results follow.

Assay: chemical genetic growth profiling, strain panel (AID 1159580);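 further: tested at 20 µM; growth read once vehicle control cultures reached saturation at 30 °C; 1 = growth at the plate median or of vehicle wells; lower values mean less growth of the strain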
Settings: S. cerevisiae deletion strains, growth OD
[1] = locus YDL101C, strain DUN1, hits give low values
[2] = locus YHR030C, strain SLT2, hits give low values

Measured: normalized growth

OC(CN1CCN(c2nc3ccc(Cl)cc3s2)CC1)Cn1ccc2ccccc21 (stereo not given)
inactive: locus YAR019C, strain CDC15, hits give low values 1 | locus YBL105C, strain PKC1, hits give low values 0.99 | locus YBR135W, strain CKS1, hits give low values 0.991 | locus YBR136W, strain MEC1, hits give low values 0.996 | locus YBR160W, strain CDC28, hits give low values 0.985 | locus YDL017W, strain CDC7, hits give low values 0.996 | locus YDL028C, strain MPS1, hits give low values 0.99 | [1] 0.989 | locus YDL108W, strain KIN28, hits give low values 0.986 | locus YDL132W, strain cdc53, hits give low values 1 | locus YDL214C, strain PRR2, hits give low values 0.92 | locus YDR052C, strain DBF4, hits give low values 1 | locus YDR054C, strain cdc34, hits give low values 0.996 | locus YDR226W, strain ADK1, hits give low values 0.99 | locus YDR477W, strain SNF1, hits give low values 0.935 | locus YER123W, strain YCK3, hits give low values 0.903 | locus YER133W, strain GLC7, hits give low values 0.93 | locus YFL009W, strain cdc4, hits give low values 0.993 | locus YFL029C, strain CAK1, hits give low values 0.989 | locus YFR003C, strain YPI1, hits give low values 0.992 | locus YFR019W, strain FAB1, hits give low values 0.935 | locus YFR028C, strain CDC14, hits give low values 0.995 | locus YGR040W, strain KSS1, hits give low values 0.934 | locus YGR052W, strain FMP48, hits give low values 1.02 | locus YGR092W, strain DBF2, hits give low values 0.96 | [2] 0.864 | locus YHR079C, strain IRE1, hits give low values 0.955 | locus YHR082C, strain KSP1, hits give low values 1.05 | locus YHR205W, strain SCH9, hits give low values 0.97 | locus YIL147C, strain SLN1, hits give low values 0.999 | locus YJL095W, strain BCK1, hits give low values 0.954 | locus YJL128C, strain PBS2, hits give low values 0.942 | locus YJL157C, strain FAR1, hits give low values 0.924 | locus YJR016C, strain ILV3, hits give low values 0.991 | locus YJR066W, strain TOR1 (second series), hits give low values 0.875 | locus YJR066W, strain TOR1, hits give low values 0.991 | locus YKL048C, strain ELM1, hits give low values 0.981 | locus YKL067W, strain YNK1, hits give low values 0.924 | locus YKL101W, strain HSL1, hits give low values 0.942 | locus YKL193C, strain SDS22, hits give low values 0.994 | locus YKL203C, strain TOR2, hits give low values 0.981 | locus YLR113W, strain HOG1, hits give low values 0.864 | locus YLR133W, strain CKI1, hits give low values 0.942 | locus YLR403W, strain SFP1, hits give low values 0.926 | locus YML070W, strain DAK1, hits give low values 0.927 | locus YMR001C, strain CDC5, hits give low values 0.988 | locus YMR205C, strain PFK2 (second series), hits give low values 0.948 | locus YMR277W, strain FCP1, hits give low values 1 | locus YNL006W, strain LST8, hits give low values 0.985 | locus YNL020C, strain ARK1, hits give low values 0.942 | locus YNL161W, strain CBK1, hits give low values 0.982 | locus YNL183C, strain NPR1, hits give low values 1 | locus YNL207W, strain RIO2, hits give low values 1 | locus YNL222W, strain SSU72, hits give low values 0.999 | locus YNL307C, strain MCK1 (second series), hits give low values 0.935 | locus YOL078W, strain AVO1, hits give low values 0.976 | locus YOL136C, strain PFK27, hits give low values 0.912 | locus YOR061W, strain CKA2, hits give low values 0.952 | locus YOR119C, strain RIO1, hits give low values 1.01 | locus YOR231W, strain MKK1, hits give low values 0.947 | locus YOR329C, strain SCD5, hits give low values 0.986 | locus YPL031C, strain PHO85, hits give low values 0.938 | locus YPL153C, strain RAD53, hits give low values 0.959 | locus YPL204W, strain HRR25, hits give low values 0.895 | locus YPL209C, strain IPL1, hits give low values 0.989 | locus YPL256C, strain CLN2, hits give low values 0.938 | locus YPR025C, strain CCL1, hits give low values 0.99 | locus YPR106W, strain ISR1, hits give low values 0.991 | locus YPR111W, strain DBF20, hits give low values 0.967 | strain NNK1, hits give low values 0.974 | strain TSCII, hits give low values 0.995

OC(CN1CCN(c2nc3ccc(Cl)cc3s2)CC1)CN1CCCN(c2ncc(C(F)(F)F)cc2Cl)CC1 (stereo not given)
inactive: locus YAL013W, strain DEP1, hits give low values 1 | locus YBR229C, strain ROT2, hits give low values 0.943 | locus YCL061C, strain MRC1, hits give low values 0.997 | [1] 1.03 | locus YDR150W, strain NUM1, hits give low values 0.942 | locus YGR078C, strain PAC10, hits give low values 1.02 | locus YHR087W, strain rtc3, hits give low values 0.952 | locus YJL187C, strain SWE1, hits give low values 0.995 | locus YJR043C, strain POL32, hits give low values 1.02 | locus YJR075W, strain HOC1, hits give low values 1.01 | locus YLR058C, strain SHM2 (second series), hits give low values 0.999 | locus YMR219W, strain ESC1, hits give low values 1.01 | locus YMR263W, strain SAP30, hits give low values 1.02 | locus YNL153C, strain GIM3, hits give low values 1 | locus YNL322C, strain KRE1, hits give low values 1.03 | locus YPL055C, strain LGE1, hits give low values 0.985
active: locus YDL134C, strain PPH21, hits give low values 0.0459 | locus YEL061C, strain CIN8, hits give low values 0.0536 | [2] 0.068 | locus YKL190W, strain CNB1, hits give low values 0.0453 | locus YLR039C, strain RIC1, hits give low values 0.0605 | locus YLR085C, strain ARP6, hits give low values 0.0639 | locus YLR262C, strain YPT6, hits give low values 0.0604 | locus YML094W, strain GIM5, hits give low values 0.0664 | locus YNL298W, strain CLA4 (second series), hits give low values 0.0802 | locus YNR030W, strain Alg12, hits give low values 0.0638 | locus YOL006C, strain TOP1, hits give low values 0.0656 | locus YPL241C, strain CIN2, hits give low values 0.0618 | locus YPR135W, strain CTF4, hits give low values 0.16
